From PubChem BioAssay (NCI)
The panel holds about 79,000 compounds, 15% with a hit somewhere; the sample as a whole holds those more often. Values without a mark were called inactive. Active and inactive are the calls of the source. Rule as the data show it: active = growth inhibition above about 70%; inactive = the rest.

assay: NCI Yeast Anticancer Drug Screen. Data for the mgt1 strain (AID 153); details: S. cerevisiae mgt1 mutant growth inhibition; at 11.0 µM; active compounds read high
Outline: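 Growth inhibition relative to vehicle controls was scored for the mgt1 yeast strain after compound exposure.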

| SMILES | growth inhibition |
| --- | --- |
| CCC/C(Cl)=N\OC(=O)Nc1cccc(C(F)(F)F)c1 | 68% |
| [O-][n+]1c2ccc(O)cc2nc2ccc(Cl)cc21 | 34% |
| Clc1ccccc1C1OC1c1ccccc1Cl (centres undefined) | -65% |
| c1ccc2c(c1)c1ncccc1c1nccnc21 | -2% |
| CC(=O)Nc1ccc2c(c1)C(=Nc1ccc(C(=O)O)cc1)c1ccccc1-2 | -5% |
| COc1ccc(OC)c2cc3ccccc3cc12 | 15% |
| COc1cc(C2c3cc4c(cc3OC(NNc3ccccc3)C2C)OCO4)cc(OC)c1OC (centres undefined) | 26% |
| O=C1c2cc([N+](=O)[O-])ccc2-c2cccc(F)c21 | 12% |
| CCCCCCCCCCCC(=O)N(C)C | 18% |
| CCCCCCCCCCCC1=C(O)C(=O)C=C(O)C1=O | 22% |
| Cc1ccc(CSC(N)=Nc2ccccc2)cc1C | -8% |
| CCCCCCCCCCC1CCC(=O)O1 (centres undefined) | 0% |
| O=[N+]([O-])c1cc(CCl)ccc1CCl | 25% |
| Nc1ccc2c(c1)C(=O)c1cccc(N)c1C2=O | 21% |
| CCCCCCCCCCNC(=O)OCC | 4% |
| CC1=C(C)Cc2c(O)ccc(O)c2C1 | 6% |
| COc1ccc2c(c1)C(=O)c1ccccc1C2 | 5% |
| CCC(=O)OCCn1c2nc(=O)[nH]c(=O)c-2nc2cc(C)c(C)cc21 | 3% |
| O=C(OCCN1CCCCCC1)C(c1ccsc1)C1CCCCC1 (centres undefined) | 34% |
| Oc1c(Br)cc(Br)cc1C1CCCCC1 | 22% |

| SMILES | growth inhibition |
| --- | --- |
| CC1(C)[C@@H]2CC[C@]1(C)[C@H](OC(=O)CSC#N)C2 | 23% |
| S=C(N/N=C(/c1ccccc1)c1ccccn1)N1CCCCCC1 | 16% |
| Cc1ccc2[nH]c3c(C)c4cc[n+](C)cc4c(C)c3c2c1 | -23% |
| CNC(=O)OCc1c(COC(=O)NC)c(-c2ccc(-c3ccccc3)cc2)n(C)c1C | -6% |
| COc1ccccc1/C=C1\Sc2scc(-c3cccc([N+](=O)[O-])c3)[n+]2C1=O | 99% (active) |
| O=[N+]([O-])c1ccc2c(c1)C(N1CCN(CCO)CC1)Cc1ccc(F)cc1S2 (centres undefined) | -5% |
| Cc1ccc(CCC2=CCCc3c2ccc2ccccc32)cc1 | -3% |
| O=[N+]([O-])c1cccc2nccc(NCCCO)c12 | -12% |
| Cc1ccc(-n2cc(-c3ccc(Cl)cc3)c(C#N)c2N)cc1 | 2% |
| Cc1ccc(S/N=C\c2ccccc2O)cc1 | 1% |
| O=C(O)C1OC1(c1cccc(Cl)c1)c1ccccc1Cl (centres undefined) | 28% |
| NC(=S)N/N=C\c1nccc2ccccc12 | 21% |
| Clc1cccc(C(Nc2nncs2)Nc2nncs2)c1Cl | 0% |
| O=C(OCC=C1CCCC1)c1cc([N+](=O)[O-])cc([N+](=O)[O-])c1 | 16% |
| O=C(Nc1ccccc1)C(=O)C(C(=O)c1ccccc1)C(c1ccccc1)c1ccccc1 (centres undefined) | 5% |
| N#CN1C2CCC1CC(=O)C2 | -13% |
| COc1ccccc1C(=O)OCC1CCCN2CCCCC12 (centres undefined) | 73% (active) |
| CCNc1nnc(CSc2nc(-c3ccccc3)c(-c3ccccc3)[nH]2)s1 | -18% |
| O=C1c2ccccc2-c2n[nH]c3cccc1c23 | -10% |
